Bioassay records as filed in PubChem BioAssay.
NS1 inh – qHTS Assay for Inhibitors of Influenza NS1 Protein Function; Potency, µM (titrated, usually from 46.1 µM), for inactives: at the highest dose activity, positive = more growth; hit rate 0.4% among 270,000; AID 2326, 2010; calls by dose curve; note: actives are rising curves; nearly all actives have a fitted effect of over 50% in size
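In this qHTS, NS1 from influenza A is expressed in budding yeast, where it slows growth. Cells are switched from glucose to 2% galactose medium (pH 6.0, -URA), treated with compound, and growth recovery is read at OD600.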
Pf growth 96h – Primary qHTS for delayed death inhibitors of the malarial parasite plastid, 96 hour incubation. P. falciparum luciferase reporter growth, 96 h. Potency, µM (titrated, usually from 28.7 µM), for inactives: at the top dose activity change, negative = inhibition, usual class: inhibitors. hit rate 6.9% among 320,000; note: % is set by controls: 0 for no effect and ±100 for the full control effect
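96 h incubation, 37 C, 5% CO2, of luciferase-reporter P. falciparum-infected RBCs (2% hematocrit, 0.05% parasitemia final) with test compounds; endpoint luminescence.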
HCV inhibitor – qHTS Assay for Inhibitors of Hepatitis C Virus (HCV) | Potency, µM (top dose mostly 41.8 µM), for the others: top-dose activity change, negative = inhibition, usual class: inhibitors | hit rate 3.4% among 340,000 | AID 651820, 2012 | Huh7.5.1 HCVcc-Cre infection, luciferase reporter, 44 h; note: % is set by controls: 0 for no effect and ±100 for the full control effect
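Whole-lifecycle infectious HCVcc-Cre system; cells 1,000/well, compound then virus (~0.5 moi) added 4 h after plating, 44 h culture. Luciferase read 15 sec following 15 min substrate incubation, room temp.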
Pf growth 48h – Primary qHTS for delayed death inhibitors of the malarial parasite plastid, 48 hour incubation; P. falciparum luciferase growth in erythrocytes, 48 h; Potency, µM (top dose mostly 28.7 µM), for the others: top-dose activity change, negative = inhibition, actives largely listed as inhibitors; hit rate 5.9% among 310,000; AID 504832, 2011; note: % is set by controls: 0 for no effect and ±100 for the full control effect
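Here the parasites carry a stable luciferase gene and grow inside erythrocytes in Albumax-based RPMI medium with compound for one erythrocytic cycle. Activity is scored as loss of luminescent signal.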
AMA1 RON2 block – qHTS for Inhibitors of AMA1-RON; Towards Development of Antimalarial Drug Lead: Primary Screen; Plasmodium falciparum AMA1 (3D7) - RON2 peptide interaction; hit rate 0.2% among 360,000; AlphaScreen AMA1-biotinylated RON2 peptide binding; AID 720542, 2013; Potency, µM (series often up to 58.2 µM), for the others: top-dose activity change, negative = inhibition, actives largely listed as inhibitors;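 note: 0% = vehicle wells and -100% = peptide control; nearly all actives have a fitted effect of over 45% in size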
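AMA1 (3D7) with his tag at 25 nM final met compounds first, then biotinylated RON2 peptide at 25 nM; detection used donor plus acceptor beads, 10 µg/mL apiece, read by AlphaScreen after 30 min at room temperature.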
SARS PLpro yeast – qHTS of Yeast-based Assay for SARS-CoV PLP. S. cerevisiae expressing SARS-CoV PLpro, growth rescue. Potency, µM (titrated, usually from 32.9 µM), for inactives: at the highest dose activity, positive = growth rescue, hits mostly activators. hit rate 0.19% among 330,000. AID 485353, 2010; calls by dose curve; note: 0% is about no effect; nearly all actives have a fitted effect of over 55% in size
* marks the source's active call; other numbers are inactive results; ? = inconclusive; nt = no result given; [ ] = another dose, or the depositor's remark. Rows were chosen to be rich in hits. Some 12% of all compounds tested hit in one or more screens of this group. Unless noted, calls come from the whole dose curve; as a rule, active = well fitted curve in the direction sought with a large enough effect; inconclusive = small, poorly fitted or top-dose-only effect, or another doubt; inactive = no such curve, though single readings can be large; an effect the other way counts as inactive or inconclusive. Potency is the fitted concentration of half-maximal effect.

SMILES	NS1 inh	Pf growth 96h	HCV inhibitor	Pf growth 48h	AMA1 RON2 block	SARS PLpro yeast
O=C(Nc1ccc2oc(-c3ccncc3)nc2c1)c1ccc2c(c1)OCO2	?	3.8%	-18.3%	2.8%	-1.6%	1.1%
Cc1nc(C)c(-c2ccc(SCC(=O)Nc3ccc(C)c(Cl)c3)nn2)s1	3.5%	-29.7%	-20.5%	16.2%	12.4%	3.7%
CC(=O)c1cccc(OCC(=O)Nc2cccc(C(=O)Nc3c(C)n(C)n(-c4ccccc4)c3=O)c2)c1	nt	13.2%	0.6%	22.2%	-4.0%	-1.5%
Nc1ccc(C(=O)N/N=C/c2cn(Cc3cccc(F)c3)c3ccccc23)cc1	-4.8%	-14.8%	?	-14.2%	-20.3%	14.0%
CC(=O)NC(C)(c1ccccc1)c1nc(-c2cc(F)cc(F)c2)cs1 (centres undefined)	nt	nt	nt	nt	0.6%	nt
Cc1ccc(-c2nc3c4ccccc4ccn3c2CN2CCCCC2)cc1	-1.4%	-13.7%	-16.1%	9.28µM*	-7.5%	1.2%
COC(=O)CN1C(=S)N(c2ccc(OC)cc2)C(=O)/C1=C/c1ccc(OC)cc1	-2.4%	-0.9%	-7.3%	11.7µM*	?	-0.8%
Cc1ccc(OCCCC(=O)Nc2cc(S(=O)(=O)N3CCOCC3)ccc2N2CCOCC2)cc1	nt	-30.2%	-15.2%	10.4µM*	13.3%	-3.5%
CCCCCC(C)NC(=O)c1cc(S(=O)(=O)N2CCCCC2)ccc1N1CCOCC1 (centres undefined)	nt	?	-25.3%	13.1µM*	-2.6%	-8.5%
Cc1ccc(C(=O)NN2C(=O)C3C(C2=O)C2C=CC3C23CC3)cc1 (centres undefined)	nt	?	16.1%	-3.6%	4.6%	-0.1%
CC(C)C[C@H]1CN=C(Nc2ccccc2)N1CCC1CCCCC1	-19.0%	9.28µM*	-20.9%	-48.8%	12.4%	-2.2%
CCOC(=O)c1cc2c(=Cc3ccc(N(C)C)cc3)c3ccccc3n2[n+]1C	nt	nt	?	nt	20µM*	nt
Cn1c(=O)c([N+](=O)[O-])c(NCc2ccc3c(c2)OCO3)c2ccccc21	3.2%	3.1%	-29.8%	51.1%	-9.8%	2.2%
Cc1sc2nc(C3CC3)nc(SCC(=O)NCc3ccco3)c2c1C	-6.7%	18.1%	1.8%	-18.5%	14.4%	5.5%
CC1CCCC(C)N1C(=O)COc1ccc(F)cc1 (centres undefined)	0.1%	?	10.3%	9.7%	0.6%	-1.1%
Cc1c(C(=O)Nc2c(F)cccc2F)sc2ncn(CC(=O)N3CCCCC3)c(=O)c12	5.0%	?	1.7%	1.8%	-1.9%	-10.3%
Oc1c(CN2CCCCC2)ccc2cccnc12	nt	nt	10µM*	nt	-93.1%	nt
O=C(O)[C@@H]1[C@H](C(=O)O)[C@H]2C(=O)C=C[C@H]1N2Cc1ccccc1	-0.7%	nt	nt	nt	nt	nt
COc1ccc(-n2ncc3c2CC(C)(C)CC3NC(=O)c2cn[nH]c2)cc1 (centres undefined)	6.9%	-21.0%	26.6%	3.9%	0.8%	0.8%
O=C(CN1CCN(C(c2ccccc2)c2ccccc2)CC1)NC(=O)NCc1ccco1	-30.3%	10.4µM*	-5.9%	9.28µM*	-5.9%	-8.0%
CC(=O)c1c(C)oc2c1cc(O)c1ccccc12	3.8%	27.6%	?	33.4%	0.0%	-0.9%
CCn1cc(C(=O)N[C@@H](CCSC)C(=O)NC(C)(C)CO)c(=O)c2cc3c(cc21)OCO3	1.1%	1.47µM*	4.1%	1.85µM*	6.1%	2.1%
CN(C)CCC#CC(O)(c1ccccc1)c1ccccc1	11.6%	?	14.8%	11.7µM*	2.3%	3.1%
C[C@]12C(=O)N(c3ccc(Br)cc3)C(=O)N1[C@H]1c3ccccc3OC[C@@H]1[C@H]2c1ccccc1	nt	nt	8.0%	nt	-3.4%	4.7%
O=C(NCCN1CCOCC1)c1ccc2c(c1)N(Cc1ccccc1F)C(=O)c1ccccc1S2(=O)=O	-4.9%	3.0%	-7.3%	0.0%	8.0%	5.0%
SMILES	NS1 inh	Pf growth 96h	HCV inhibitor	Pf growth 48h	AMA1 RON2 block	SARS PLpro yeast
Cc1cc(S(=O)(=O)NC2CCCCC2)ccc1OCC(=O)NCc1ccccn1	-4.2%	?	17.2%	13.1µM*	0.0%	5.7%
CN(c1ccccc1)S(=O)(=O)c1cccc(NC(=O)CCNC(=O)c2ccccc2)c1	nt	?	-20.1%	9.28µM*	-9.3%	0.2%
COc1cc(NC(=S)NCCCN2CCOCC2)cc(OC)c1	6.5%	53.7%	-2.9%	13.8%	8.6%	-18.0%
Cc1ccc(NC(=O)C2CCCN(S(=O)(=O)c3cnc[nH]3)C2)cc1F (centres undefined)	3.1%	?	?	2.0%	-3.1%	-2.0%
O=C(O)C1Cc2c([nH]c3ccccc23)C(c2ccc3c(c2)OCO3)N1 (centres undefined)	4.6%	9.28µM*	-3.0%	2.9%	17.7%	-0.2%
CCc1noc(C)c1C(=O)N1CCCSC1=Nc1ccccc1	nt	37.1%	13.1%	?	4.1%	nt
CC(C)C[C@H]1CN=C(Nc2ccccc2)N1CC1CCC(C(C)(C)C)CC1 (some centres undefined)	nt	7.38µM*	11.2µM*	8.28µM*	-10.9%	-24.2%
Cc1ccc(S[C@@H](CCN2CC[C@H](NC(=O)OCc3ccccc3)CCC2=O)c2ccccc2)cc1	11.2%	?	12.6µM*	3.0%	-11.8%	9.9%
Cc1nnc(NC(=O)c2ccc(S(=O)(=O)N3CCCCC3C)cc2)o1 (centres undefined)	-19.0%	?	1.2%	11.7µM*	21.8%	0.3%
COc1cccc(C(=O)/C=C/c2ccc(OCC#N)c(OC)c2)c1	-3.2%	?	?	-25.6%	-5.3%	-4.6%
CN(CC(=O)Nc1ccc(Cl)cc1)C(=O)c1cccc(S(=O)(=O)N2CCN(Cc3ccccc3)CC2)c1	nt	?	11.2µM*	0.8%	-12.2%	-2.0%
Cc1cc(C)c2oc(C(=O)Nc3ccc(S(=O)(=O)Nc4nccs4)cc3)cc(=O)c2c1	-0.2%	?	-5.0%	?	0.0%	1.3%
CCn1c(-c2cc(-c3cc(OC)ccc3OC)nc3ccccc23)n[nH]c1=S	15.2%	0.37µM*	-25.7%	nt	?	5.5%
CCC(C)NS(=O)(=O)c1ccc(S(=O)(=O)N2CCCC3(CCCCC3)C2)cc1 (centres undefined)	-2.0%	nt	10µM*	?	-7.9%	-1.0%
O=C(Nc1cc(Sc2ccccn2)cc([N+](=O)[O-])c1)c1cccc(Cl)c1	24.9%	20.4%	8.91µM*	9.28µM*	-2.9%[11.6 µM]	-8.1%
CC(C)(C#CCN1CCCCC1)OCCOC(c1ccccc1)c1ccccc1	-1.7%	0.0%	?	0.0%	?	22.5%
